# According to PubChem BioAssay (EPA / NIEHS):
# Where “and” joins values, the source holds several entries; their conditions need not be identical. Equal values may be shown once. Where a structure was tested more than once in an assay, its records may differ in their call. Calls of active or inactive are those of the source. The calls were made as follows: active = hit-call score of the fitted dose curve at least 0.9, where 1 is the maximum; inactive = score below 0.9.
# Read-out: Thrombomodulin, THBD (gene 7056)
# Assay: BSK_3C_Thrombomodulin: BioMAP Diversity Plus: 3C Assay for Thrombomodulin Biomarker Activity (AID 2283029)
# Details: primary human endothelial cells (HUVEC); actives raise or lower the signal
# Procedure: BSK_3C is a cell-based, multiplexed-readout assay that uses umbilical vein endothelium, a human vascular primary cell, with measurements taken at 24 hours after chemical dosing in a 96-well plate.BSK_3C_Thrombomodulin is an assay component measured in the BSK_3C assay. It measures Thrombomodulin antibody related to regulation of gene expression using ELISA technology.Data from the assay component BSK_3C_Thrombomodulin was analyzed into 1 assay endpoint. This assay endpoint, BSK_3C_Thrombomodulin, was analyzed with bidirectional fitting relative to DMSO as the negative control and baseline of activity. Using a type of binding reporter, gain or loss-of-signal activity can be used to understand changes in the signaling as they relate to the gene THBD. Furthermore, this assay endpoint can be referred to as a primary readout, because this assay has produced multiple assay endpoints where this one serves a signaling function. To generalize the intended target to other relatable targets, this assay endpoint is annotated to the gpcr intended target family, where the subfamily is rhodopsin-like receptor.
# The levels of cell surface (or secreted, indicated by the prefix "s") biomarker endpoints were measured by ELISA. Overt cytotoxicity to cells in confluent adherent cultures (all systems other than the BT system) was assessed by measuring total protein levels using sulforhodamine B (SRB) staining in parallel cultures at the time of biomarker measurements, indicated as SRB endpoints. For proliferation assays for adherent cell types, individual cell types are cultured at sub-confluence and relative cell numbers quantified by SRB staining at time points optimized for each system (48 h: 3C and CASM3C systems; 72 h: BT and HDF3CGF systems; 96 h: SAg system). SRB was performed by staining cells with 0.1% SRB after fixation with 10% TCA and reading wells at 560 nm.Viability and proliferation of PBMC (T cells) was quantified by Alamar Blue reduction for the SAg and BT systems. For PBMC viability (referred to as PBMC Cytotoxicity within the assay endpoint names), cells were plated (75,000/well in a 96-well plate) and then chemical samples added for 1 h before addition of activators, SEB and TSST-1 (20 ng/mL final concentration each). Cells were incubated for 90 h. Then, Alamar Blue (20 uL/well) (Invitrogen, Cat DAL1100) was added for 6 h, and the plates were read with a fluorescence microplate reader at 546/580 nm (excitation/emission). For PBMC proliferation, cells were plated and activated as above but incubated for only 16 h prior to addition of Alamar Blue. Plates were read after 6 h.
Compound,outcome,AC50
C[C@]12CC[C@H]3C(=CCc4cc(O)ccc43)[C@@H]1CCC2=O,inactive,–
O=C=Nc1cccc2c(N=C=O)cccc12,inactive,–
C=C(C)C(=O)OCC(F)(F)C(F)(F)C(F)(F)C(F)F,inactive,21.8 µM (active)
NC(=O)C(F)(F)C(F)(F)C(F)(F)F,inactive,5.95 µM (active)
FC(F)(F)C(F)(F)C(F)(F)CC1CO1 (stereo not given),inactive,–
Cc1ccc(S(=O)(=O)C(I)I)cc1,–,4.78 µM (active)
CCN(CC)c1ccc(C=O)c(O)c1,inactive,–
CC(C)CCCC(C)CCO (stereo not given),inactive,–
CNS(=O)(=O)C(F)(F)C(F)(F)C(F)(F)C(F)(F)C(F)(F)C(F)(F)C(F)(F)C(F)(F)F,inactive,–
C=CC(=O)OCCC(F)(F)C(F)(F)C(F)(F)C(F)(F)F,–,6.34 µM (active) and 21.1 µM (active)
NC(=O)C(F)(F)C(F)(F)C(F)(F)C(F)(F)C(F)(F)C(F)(F)C(F)(F)F,inactive,–
CCN(CC)c1ccc2c(c1)Oc1cc(N(CC)CC)ccc1C21OC(=O)c2ccccc21,inactive,–
O=C(Cl)C(F)(F)C(F)(F)C(F)(F)C(F)(F)C(F)(F)C(F)(F)F,inactive,–
O=C(O)C(F)(F)C(F)(F)C(F)(F)OC(F)(F)F,inactive,5.95 µM (active)
NC(=O)C(F)(F)C(F)(F)C(F)(F)C(F)(F)C(N)=O,inactive,–
O=C(F)C1(F)C(F)(F)C(F)(F)C(F)(F)C(F)(F)C1(F)F,inactive,–
O=C=NCc1cccc(CN=C=O)c1,inactive,–
CCN(CCO)S(=O)(=O)C(F)(F)C(F)(F)C(F)(F)C(F)(F)C(F)(F)C(F)(F)C(F)(F)C(F)(F)F,–,12.6 µM (active) and 21.8 µM (active)

Compound,outcome,AC50
O=S(=O)(OCC(F)(F)F)C(F)(F)C(F)(F)C(F)(F)C(F)(F)F,inactive,–
CN(C(=O)C(F)(F)C(F)(F)C(F)(F)F)[Si](C)(C)C,inactive,–
CCN(CC)c1ccc(N=Nc2ccccc2)cc1,inactive,–
O=C(O)C(F)(F)C(F)(F)C(F)(F)C(F)(F)C(F)(F)C(F)(F)C(F)F,inactive,–
O=C(c1ccccc1)c1ccc(O)cc1O,inactive,–
Nc1cc([N+](=O)[O-])cc(Cl)c1O,inactive,–
OCC(F)(F)C(F)(F)C(F)(F)C(F)(F)C(F)(F)C(F)(F)C(F)(F)C(F)(F)CO,inactive,–
OCC(F)(F)C(F)(F)C(F)(F)C(F)(F)C(F)(F)C(F)(F)CO,inactive,–
C[Si](Cl)(Cl)CCC(F)(F)C(F)(F)C(F)(F)C(F)(F)C(F)(F)C(F)(F)F,inactive,–
CCN=C1C=CC(=C(c2ccc(N(CC)CC)cc2)c2ccc(N(CC)CC)cc2)c2ccccc21,–,4.54 µM (active) and 3.14 µM (active)
O=C1c2c(O)ccc(Nc3ccc(CCO)cc3)c2C(=O)c2c([N+](=O)[O-])ccc(O)c21,–,10.7 µM (active)
O=S(=O)(O)CCC(F)(F)C(F)(F)C(F)(F)C(F)(F)F,inactive,–
O=C(O)C(F)(F)OC(F)(F)C(F)(F)OC(F)(F)C(F)(F)OC(F)(F)F,inactive,–
C=CC(=O)OCC(F)(F)C(F)(F)C(F)(F)COC(=O)C=C,inactive,18 µM (active)
CO[Si](C)(CCC(F)(F)C(F)(F)C(F)(F)C(F)(F)C(F)(F)C(F)(F)F)OC,inactive,–
O=C(O)C(F)(F)C(F)(F)C(F)(F)C(=O)O,inactive,–
O=C1C=CC(=O)N1c1ccc(Cc2ccc(N3C(=O)C=CC3=O)cc2)cc1,–,11.3 µM (active)
FC(F)(F)C(F)(F)C(F)(F)C(F)(F)C(F)(F)C(F)(F)C(F)(F)CCI,inactive,–
